# Results published in PubChem BioAssay (NCATS).
# Unmarked numbers belong to inactive results. Records with an inconclusive call do not appear. Entries that show only a call come without a potency. Activity calls are given as the source filed them. Unless noted, the call rests on the fitted dose curve; in most records, active means well fitted curve in the direction sought with a large enough effect; inconclusive means small, poorly fitted or top-dose-only effect, or another doubt; inactive means no such curve, though single readings can be large; an effect the other way counts as inactive or inconclusive.
# What was measured:
# [1] = target: Tumor susceptibility gene 101 protein (Homo sapiens) (UniProt Q99816); experiment: qHTS Assay for Iinhibitors of HIV-1 Budding by Blocking the Interaction of PTAP/TSG101: Hit Validation (AID 651600); further: nearly all actives have a fitted effect of over 70% in size; further: potency means the concentration at half of the fitted maximal effect
# Method in brief: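 Tsg101 binding domain 10 uM + FITC-PTAP peptide 50 nM (final), 10 mM HEPES pH 7.5/0.15 M NaCl/0.01% Tween 20/3 mM EDTA/0.1 mM TCEP; 20 min RT; FP read, FITC filters.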
# [2] = target: Rap guanine nucleotide exchange factor 3 (Homo sapiens) (UniProt O95398); experiment: Confirmatory qHTS for antagonist of cAMP-regulated guanine nucleotide exchange factor 3 (EPAC1) (AID 1645880); conditions: EPAC1 Rap1B-BODIPY-GDP exchange, fluorescence; activity, negative = inhibition: at 115 µM (top of the series); further: nearly all actives have a fitted effect of over 55% in size
# Method in brief: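 Released BODIPY-GDP fluoresces less than Rap1-bound BODIPY-GDP; the signal is followed at 480/540 nm at 5-min intervals over 30 min, after 5 min at room temperature. Reactions contain 100 nM EPAC1, 250 nM RAP1B-BODIPY-GDP and 50 uM GDP; results are normalized to ATA and DMSO.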
# [3] = target: Rap guanine nucleotide exchange factor 4 (Homo sapiens) (UniProt Q8WZA2); experiment: Confirmatory qHTS for agonist of cAMP-regulated guanine nucleotide exchange factor 4 (EPAC2) (AID 1645884);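 further: nucleotide exchange releases bodipy-GDP from Rap1 and this lowers its fluorescence; nearly all actives have a fitted effect of over 65% in size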; further: potency means the concentration at half of the fitted maximal effect
# [4] = target: Rap guanine nucleotide exchange factor 4 (Homo sapiens) (UniProt Q8WZA2); experiment: Confirmatory qHTS for antagonist of cAMP-regulated guanine nucleotide exchange factor 4 (EPAC2) (AID 1645885); further: nearly all actives have a fitted effect of over 25% in size; further: potency means the concentration at half of the fitted maximal effect
# [5] = target: Rap guanine nucleotide exchange factor 3 (Homo sapiens) (UniProt O95398); experiment: Counterscreen qHTS for antagonist of cAMP-regulated guanine nucleotide exchange factor 3 (EPAC1) (AID 1645888)
# Method in brief: (§1)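 Rap1B–BODIPY-GDP (250 nM) with 50 uM GDP; compounds pin-transferred to 9.74 nM–152 uM final (activator) or from 7.32 nM upwards (inhibitor). Fluorescence Ex/Em 480/540 nm read at 5 and 30 min, then after adding cAMP or buffer, at room temperature.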
# [6] = target: Rap guanine nucleotide exchange factor 3 (Homo sapiens) (UniProt O95398); experiment: Counterscreen qHTS for agonist of cAMP-regulated guanine nucleotide exchange factor 3 (EPAC1) (AID 1645889); further: nearly all actives have a fitted effect of over 40% in size; further: potency means the concentration at half of the fitted maximal effect
# Method in brief: as §1
# [7] = Stat Signaling Pathway (AID 446; active means well fitted curve in either direction with a large enough effect, not every such curve was filed as active;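 further: ME-180 cervical cancer cells given 40 pM IL-6 alongside compound; SIE-controlled beta-lactamase reporter measured as 460/530 nm FRET emission ratio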)
# Method in brief: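 Emission at 460 and 530 nm (excitation 405 nm) reports SIE-controlled beta-lactamase in ME-180 cells. Cells received compound with 40 pM IL-6 for 5 hrs at 37 C; data scaled between 300 pM IL-6 and 125 nM JAK-inhibitor controls.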
# [8] = target: Lysosomal acid glucosylceramidase (Homo sapiens) (UniProt P04062); experiment: Glucocerebrosidase-p2 (AID 348; in the data active means potency below about 10 µM; further: potency means the concentration at half of the fitted maximal effect); conditions: purified GBA, blue fluorogenic substrate, 40 min
# Method in brief: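 Normal human glucocerebrosidase (0.2 nM) with blue fluorogenic substrate (80 uM final) in citrate/phosphate pH 5.9 with 10mM sodium taurocholate, 0.01% tween-20; 40 min RT, NaOH/glycine stop; fluorescence Ex 365/Em 440; AC50 from a titration from 0.6 nM upwards.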
# [9] = AP1 Signaling Pathway (AID 357; active means well fitted curve in either direction with a large enough effect, not every such curve was filed as active;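 further: ME-180 reporter cells stimulated with EGF at its EC50 level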); conditions: ME-180 AP-1-bla reporter, EGF-induced, beta-lactamase ratio, 5 h; at 7.69 µM (top of the series) unless noted
# Method in brief: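 AP-1-bla ME-180 cells, Opti-MEM + 0.5% dialyzed FBS, plated overnight 37 °C. Cpd titration + EC50 EGF, 5 h 37 °C. CCF4 2.5 h RT; ex 405, em 460/530 ratio → %activity, AC50.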
# [10] = target: Cytochrome P450 1A2 (Homo sapiens) (UniProt P05177); experiment: p450-cyp1a2 (AID 410; calls by dose curve; further: potency means the concentration at half of the fitted maximal effect)
# Method in brief: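 20nM CYP1A2, 100uM Luciferin-ME (=Km), 100mM KPO4; cpd 10 min RT; +NADPH regen, 60 min RT; stop/detect 20 min; luminescence. Normalized to furafylline 57 uM = full inhibition.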
# [11] = NFAT Signaling Pathway (AID 444; active means well fitted curve in either direction with a large enough effect, not every such curve was filed as active;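 further: carbachol stimulus at about its EC50 of 1 µM final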); conditions: Jurkat NFAT-bla M1, carbachol, beta-lactamase ratio, 5 h; at 7.69 µM (top of the series) unless noted
# Method in brief: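 Jurkat cells with NFAT-driven β-lactamase reporter and co-expressed M1 receptor, stimulated with carbachol (final 1 uM, ~EC50), compound titration, 5 h at 37 °C. CCF4 loaded 1 h at RT; 460/530 nm ratio gave %activity and AC50.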
# [12] = target: Glucocorticoid receptor (Homo sapiens) (UniProt P04150); experiment: GR-EFC Redistribution (AID 451; calls by dose curve; further: potency means the concentration at half of the fitted maximal effect); conditions: CHO-K1 GR-EFC translocation, beta-gal luminescence, 2 h
# Method in brief: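 CHO-K1 cells expressing nuclear EA and GR-ED fragments of b-gal; compounds titrated up to 46 uM final, 2 h at 37 C. GR nuclear translocation read as complemented b-gal luminescence after 1 h RT detection.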
# [13] = target: 3',5'-cyclic-AMP phosphodiesterase 4B (Homo sapiens) (UniProt Q07343); experiment: qHTS Assay for Inhibitors of PDE-IV (AID 607; active means well fitted activation curve with a large enough effect in the main read-out, with a control signal flat, not every such curve was filed as active)
# Method in brief: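 The readout is membrane depolarisation from a cAMP-sensing CNG channel, detected with a potential dye at ex 535/em 590. Cells were HEK293-derived (endogenous PDE-IV) at 1000 cells/well, titrated up to 22.9 uM final.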
# [14] = target: Cytochrome P450 3A4 (Homo sapiens) (UniProt P08684); experiment: qHTS Assay for Inhibitors and Substrates of Cytochrome P450 3A4 (AID 884); further: potency means the concentration at half of the fitted maximal effect; nearly all actives have a fitted effect of over 50% in size
# Method in brief: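 Luminescent readout of luciferin produced by CYP3A4 (20 nM) dealkylation of Luciferin-PPXE, 25 uM (its KM). NADPH-driven reaction ran 60 min at RT after 10 min compound preincubation; data scaled to 57 uM ketoconazole as 100% inhibition.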
# [15] = target: Cytochrome P450 3A4 (Homo sapiens) (UniProt P08684); experiment: qHTS Assay for Activators of Cytochrome P450 3A4 (AID 885); further: nearly all actives have a fitted effect of over 65% in size
# Method in brief: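 Activators are scored by enhanced luminescence from CYP3A4 conversion of luciferin-PPXE (25uM, equal to KM) to luciferin, after 60 min at RT with an NADPH-regenerating system.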
# [16] = qHTS Assay for Identification of Small Molecule Agonists for Hypoxia Response Element Signaling Pathway (AID 914; active means well fitted activation curve with a large enough effect in the signal ratio, with a control signal flat, not every such curve was filed as active; the % refers to the signal ratio); conditions: ME-180 (cervical carcinoma) HRE-bla reporter, beta-lactamase ratio, CoCl2, 17 h; activation: hits give high values
# Method in brief: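 HRE-bla ME-180 cells with beta-lactamase reporter under hypoxia response element, compounds with EC50 CoCl2 for 17 hours at 37 C. CCF4 substrate, 460nm/530nm emission ratio gave %Activity; AC50 from titration series.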
# Chain of Rap guanine nucleotide exchange factor 4 (Homo sapiens) (Q8WZA2 whole entry, looked up): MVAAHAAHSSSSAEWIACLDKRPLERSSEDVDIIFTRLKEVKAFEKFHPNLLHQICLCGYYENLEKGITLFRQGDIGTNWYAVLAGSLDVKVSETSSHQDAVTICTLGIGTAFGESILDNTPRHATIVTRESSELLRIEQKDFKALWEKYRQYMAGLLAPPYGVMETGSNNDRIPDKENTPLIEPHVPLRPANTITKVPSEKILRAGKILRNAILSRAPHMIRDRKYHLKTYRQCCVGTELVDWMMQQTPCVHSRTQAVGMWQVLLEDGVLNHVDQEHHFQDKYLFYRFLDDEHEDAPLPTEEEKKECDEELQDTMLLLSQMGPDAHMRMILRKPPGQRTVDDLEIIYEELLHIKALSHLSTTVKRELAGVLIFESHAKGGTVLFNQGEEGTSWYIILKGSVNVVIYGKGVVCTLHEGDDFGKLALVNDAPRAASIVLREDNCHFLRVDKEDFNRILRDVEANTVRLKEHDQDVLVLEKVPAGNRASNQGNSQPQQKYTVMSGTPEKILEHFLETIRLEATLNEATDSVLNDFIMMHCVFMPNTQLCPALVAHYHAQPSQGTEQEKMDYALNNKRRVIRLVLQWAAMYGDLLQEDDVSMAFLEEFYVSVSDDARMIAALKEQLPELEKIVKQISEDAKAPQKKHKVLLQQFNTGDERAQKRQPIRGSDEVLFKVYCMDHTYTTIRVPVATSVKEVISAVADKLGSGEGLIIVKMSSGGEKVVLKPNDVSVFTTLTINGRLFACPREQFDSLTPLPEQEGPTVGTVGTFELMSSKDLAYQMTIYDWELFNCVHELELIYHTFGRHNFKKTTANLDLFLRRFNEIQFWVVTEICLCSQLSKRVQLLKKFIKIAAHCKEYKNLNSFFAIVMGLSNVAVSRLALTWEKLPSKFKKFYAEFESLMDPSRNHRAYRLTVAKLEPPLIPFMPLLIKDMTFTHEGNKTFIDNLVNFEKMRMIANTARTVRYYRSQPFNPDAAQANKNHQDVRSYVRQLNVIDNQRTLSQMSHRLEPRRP
# Chain of Rap guanine nucleotide exchange factor 3 (Homo sapiens) (O95398 whole entry, looked up): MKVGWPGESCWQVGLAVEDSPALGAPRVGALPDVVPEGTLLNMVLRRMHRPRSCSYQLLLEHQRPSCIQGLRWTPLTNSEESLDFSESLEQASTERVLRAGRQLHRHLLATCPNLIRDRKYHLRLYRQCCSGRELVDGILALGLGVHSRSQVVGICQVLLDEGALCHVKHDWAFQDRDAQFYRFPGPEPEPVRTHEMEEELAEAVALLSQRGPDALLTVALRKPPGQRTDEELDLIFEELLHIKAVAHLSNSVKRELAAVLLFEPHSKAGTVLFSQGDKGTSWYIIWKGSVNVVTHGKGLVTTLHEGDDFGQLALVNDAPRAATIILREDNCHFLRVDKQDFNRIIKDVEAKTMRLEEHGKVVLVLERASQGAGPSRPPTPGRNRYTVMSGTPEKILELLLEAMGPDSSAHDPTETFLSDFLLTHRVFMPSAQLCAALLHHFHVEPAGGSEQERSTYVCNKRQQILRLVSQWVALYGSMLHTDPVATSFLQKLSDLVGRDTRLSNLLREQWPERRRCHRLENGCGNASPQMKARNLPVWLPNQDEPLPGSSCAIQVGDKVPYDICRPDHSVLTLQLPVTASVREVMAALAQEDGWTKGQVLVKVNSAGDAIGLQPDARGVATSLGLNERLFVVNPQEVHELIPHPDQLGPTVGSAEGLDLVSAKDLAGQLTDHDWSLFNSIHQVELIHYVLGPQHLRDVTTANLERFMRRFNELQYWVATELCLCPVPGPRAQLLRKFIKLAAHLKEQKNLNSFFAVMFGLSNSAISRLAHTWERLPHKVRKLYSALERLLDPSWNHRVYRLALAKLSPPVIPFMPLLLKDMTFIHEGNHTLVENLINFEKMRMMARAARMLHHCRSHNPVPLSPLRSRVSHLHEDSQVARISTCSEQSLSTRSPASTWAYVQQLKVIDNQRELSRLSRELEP
# Chain of Tumor susceptibility gene 101 protein (Homo sapiens) (Q99816 whole entry, looked up, the tested form may be a part): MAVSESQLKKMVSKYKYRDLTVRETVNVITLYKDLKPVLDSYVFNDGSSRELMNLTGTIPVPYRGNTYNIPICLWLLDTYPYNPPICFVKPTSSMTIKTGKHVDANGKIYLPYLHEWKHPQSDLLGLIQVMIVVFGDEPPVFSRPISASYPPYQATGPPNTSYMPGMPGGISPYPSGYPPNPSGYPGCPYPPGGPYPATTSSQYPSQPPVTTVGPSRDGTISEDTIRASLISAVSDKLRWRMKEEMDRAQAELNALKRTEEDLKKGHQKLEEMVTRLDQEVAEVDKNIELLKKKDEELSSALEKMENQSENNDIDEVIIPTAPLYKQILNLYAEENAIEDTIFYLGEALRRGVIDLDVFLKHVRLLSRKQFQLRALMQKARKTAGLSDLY
# Chain of Cytochrome P450 3A4 (Homo sapiens) (P08684 whole entry, looked up): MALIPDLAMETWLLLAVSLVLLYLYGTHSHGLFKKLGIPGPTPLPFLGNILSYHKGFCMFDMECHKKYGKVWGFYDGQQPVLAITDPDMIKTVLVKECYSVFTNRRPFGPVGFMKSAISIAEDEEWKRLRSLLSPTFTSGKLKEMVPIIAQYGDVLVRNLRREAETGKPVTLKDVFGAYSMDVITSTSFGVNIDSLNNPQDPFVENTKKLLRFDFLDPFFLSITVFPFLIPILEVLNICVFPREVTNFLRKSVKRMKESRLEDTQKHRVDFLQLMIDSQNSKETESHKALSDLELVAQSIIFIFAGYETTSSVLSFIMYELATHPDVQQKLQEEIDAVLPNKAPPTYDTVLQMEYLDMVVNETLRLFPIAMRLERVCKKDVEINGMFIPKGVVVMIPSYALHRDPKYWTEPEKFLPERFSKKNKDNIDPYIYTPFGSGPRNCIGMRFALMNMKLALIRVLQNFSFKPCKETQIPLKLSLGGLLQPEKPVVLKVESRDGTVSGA
# Chain of Cytochrome P450 1A2 (Homo sapiens) (P05177 whole entry, looked up): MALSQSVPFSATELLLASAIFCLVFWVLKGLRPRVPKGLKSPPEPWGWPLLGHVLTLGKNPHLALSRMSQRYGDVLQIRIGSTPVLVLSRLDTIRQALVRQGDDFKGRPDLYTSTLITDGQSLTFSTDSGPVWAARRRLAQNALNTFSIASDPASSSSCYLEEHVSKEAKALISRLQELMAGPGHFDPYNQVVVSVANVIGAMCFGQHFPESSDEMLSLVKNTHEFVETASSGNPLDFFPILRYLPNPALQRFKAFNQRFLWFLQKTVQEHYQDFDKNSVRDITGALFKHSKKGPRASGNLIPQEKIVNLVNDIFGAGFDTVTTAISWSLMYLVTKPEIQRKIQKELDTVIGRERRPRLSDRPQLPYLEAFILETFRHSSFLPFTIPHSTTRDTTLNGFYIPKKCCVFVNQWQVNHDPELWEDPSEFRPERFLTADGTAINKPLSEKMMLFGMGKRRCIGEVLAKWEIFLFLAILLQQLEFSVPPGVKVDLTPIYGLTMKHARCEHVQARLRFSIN
# Chain of Glucocorticoid receptor (Homo sapiens) (P04150 whole entry, looked up, the tested form may be a part): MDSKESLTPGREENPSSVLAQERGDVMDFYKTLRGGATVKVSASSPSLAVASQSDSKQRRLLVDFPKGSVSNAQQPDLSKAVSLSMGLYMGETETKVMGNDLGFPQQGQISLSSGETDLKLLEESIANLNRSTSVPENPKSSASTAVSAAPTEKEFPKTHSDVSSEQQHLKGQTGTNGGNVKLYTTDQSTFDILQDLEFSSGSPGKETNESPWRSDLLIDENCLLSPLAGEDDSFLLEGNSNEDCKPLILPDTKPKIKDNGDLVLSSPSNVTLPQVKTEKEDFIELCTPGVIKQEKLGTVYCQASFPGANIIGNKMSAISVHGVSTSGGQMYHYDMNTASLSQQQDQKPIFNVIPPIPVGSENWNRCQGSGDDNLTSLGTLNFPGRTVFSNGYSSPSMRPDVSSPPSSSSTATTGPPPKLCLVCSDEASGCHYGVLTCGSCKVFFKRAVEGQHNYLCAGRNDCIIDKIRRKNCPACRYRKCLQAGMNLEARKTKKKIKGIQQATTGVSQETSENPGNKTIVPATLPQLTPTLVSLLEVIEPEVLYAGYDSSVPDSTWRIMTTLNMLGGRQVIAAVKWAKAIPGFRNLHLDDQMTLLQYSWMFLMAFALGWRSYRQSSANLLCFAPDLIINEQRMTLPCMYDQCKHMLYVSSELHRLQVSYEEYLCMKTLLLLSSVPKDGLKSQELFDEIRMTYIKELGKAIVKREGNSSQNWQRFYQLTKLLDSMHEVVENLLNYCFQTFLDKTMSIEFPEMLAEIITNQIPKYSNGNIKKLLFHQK
# Chain of 3',5'-cyclic-AMP phosphodiesterase 4B (Homo sapiens) (Q07343 whole entry, looked up): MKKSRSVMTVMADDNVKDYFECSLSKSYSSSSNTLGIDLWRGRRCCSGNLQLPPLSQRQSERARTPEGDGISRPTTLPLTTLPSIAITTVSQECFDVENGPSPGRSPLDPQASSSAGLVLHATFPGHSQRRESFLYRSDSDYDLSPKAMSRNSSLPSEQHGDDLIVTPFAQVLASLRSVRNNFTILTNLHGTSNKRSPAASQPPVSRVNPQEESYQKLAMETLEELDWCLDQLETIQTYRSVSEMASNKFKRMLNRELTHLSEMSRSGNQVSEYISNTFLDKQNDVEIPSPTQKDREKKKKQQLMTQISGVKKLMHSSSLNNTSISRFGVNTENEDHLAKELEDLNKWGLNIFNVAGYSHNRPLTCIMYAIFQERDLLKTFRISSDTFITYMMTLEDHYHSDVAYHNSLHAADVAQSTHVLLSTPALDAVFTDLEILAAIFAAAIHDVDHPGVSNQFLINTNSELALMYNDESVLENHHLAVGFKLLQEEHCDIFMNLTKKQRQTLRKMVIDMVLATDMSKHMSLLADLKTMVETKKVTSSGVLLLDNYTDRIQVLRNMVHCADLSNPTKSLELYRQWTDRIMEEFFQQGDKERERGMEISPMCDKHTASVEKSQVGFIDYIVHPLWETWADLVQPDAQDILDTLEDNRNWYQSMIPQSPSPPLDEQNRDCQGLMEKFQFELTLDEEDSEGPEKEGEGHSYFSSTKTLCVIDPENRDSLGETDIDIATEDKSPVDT
smiles,measurement,setting,value
O=C(c1ccccc1)c1ccc(O)cc1O,Potency,[1],5.8 µM (active)
same,Potency,[2],inactive
same,activation,[3],"17% [at 17.1 µM, percent relative to cAMP agonist control]"
same,Potency,[4],inactive
same,"activity change, negative = inhibition",[5],-16.9% [at 30.8 µM]
same,activation,[6],6.44% [at 30.8 µM]
O=C(NCc1ccc(F)cc1)c1cccc2c1C(=O)c1ccc(N3CCC(Cc4ccccc4)CC3)cc1S2(=O)=O,Potency,[1],10.3 µM (active)
same,Potency,[2],inactive
same,activation,[3],"30% [at 17.1 µM, percent relative to cAMP agonist control]"
same,Potency,[4],inactive
same,"activity change, negative = inhibition",[5],83.7% [at 30.8 µM]
CCCn1c(O)c(N=Nc2ccc3ccccc3n2)c2ccccc21,Potency,[1],inactive
same,Potency,[2],inactive
same,Potency,[3],100 µM (active)
same,Potency,[4],21.3 µM (active)
same,Potency,[5],inactive
Cc1ccc(/C=C/C(=O)c2ccc(N3CCOCC3)cc2)s1,Potency,[2],inactive
same,Potency,[3],100 µM (active)
same,Potency,[5],inactive
CCN(CC)c1ccc(/C=C(\C#N)C(=O)c2ccc(Br)cc2)cc1,Potency,[1],inactive
same,Potency,[2],inactive
same,Potency,[3],112 µM (active)
same,Potency,[4],inactive
same,Potency,[5],inactive
Cc1nn(C)c(C)c1N1C(=O)c2cccc3c(N)ccc(c23)C1=O,Potency,[1],2.59 µM (active)
same,Potency,[2],inactive
same,Potency,[3],5.01 µM (active)
same,Potency,[4],inactive
same,"activity change, negative = inhibition",[5],353% [at 30.8 µM]
same,Potency,[6],11.2 µM (active)
Cc1cccc(N2C(=O)c3cccc4c(N)ccc(c34)C2=O)c1,Potency,[1],2.31 µM (active)
same,Potency,[2],inactive
same,Potency,[3],112 µM (active)
same,Potency,[4],84.9 µM (active)
Nc1ccc2nc3c(=O)n(CCc4ccccc4)c(=O)[nH]c3nc2c1,Potency,[1],3.26 µM (active)
same,Potency,[2],inactive
same,Potency,[3],100 µM (active)
same,Potency,[4],42.6 µM (active)
same,Potency,[5],inactive
same,Potency,[6],70.8 µM (active)
COc1ccccc1NC(=O)c1sc2nc(Cc3ccccc3)cc(C(F)(F)F)c2c1N,Potency,[1],13 µM (active)
same,Potency,[2],inactive
same,activation,[3],"-0.606% [at 17.1 µM, percent relative to cAMP agonist control]"
same,Potency,[4],inactive
same,"activity change, negative = inhibition",[5],-9.81% [at 30.8 µM]
COc1ccc2c3c(cccc13)C(=O)CC2,Potency,[1],18.3 µM (active)
same,Potency,[2],inactive
same,Potency,[3],112 µM (active)
same,Potency,[4],inactive
same,Potency,[6],31.6 µM (active)
CCN(CC)c1ccc2cc(-c3nnc(-c4ccncc4)o3)c(=O)oc2c1,outcome,[7],inactive
same,Potency,[1],inactive
same,Potency,[2],inactive
same,Potency,[3],100 µM (active)
same,Potency,[4],75.7 µM (active)
same,Potency,[5],inactive
Cc1nc(Cl)c2c(n1)NC1=C(O2)C(=O)CCC1,Potency,[1],18.3 µM (active)
same,Potency,[2],inactive
same,activation,[3],"10.5% [at 17.1 µM, percent relative to cAMP agonist control]"
same,Potency,[4],inactive
same,"activity change, negative = inhibition",[5],20% [at 30.8 µM]
COc1ccc(Oc2ncc3nc(C)c(=O)n(Cc4cccs4)c3n2)cc1,Potency,[8],> 11.4 µM
same,"activity change, negative = inhibition",[9],4.45%
same,Potency,[10],10 µM (active)
same,"activity change, negative = inhibition",[11],-5.89%
same,outcome,[7],inactive
same,Potency,[12],> 46 µM
same,Potency,[13],inactive
same,Potency,[14],3.16 µM (active)
same,outcome,[15],inactive
same,activation,[16],-21.2%
CC[n+]1ccc(/C=C/c2c[nH]c3ccccc23)cc1,Potency,[2],inactive
same,Potency,[4],inactive
same,Potency,[5],inactive
same,Potency,[6],44.7 µM (active)
CCN1C(=O)C(=CC=CN(C)c2ccccc2)SC1=S,Potency,[2],inactive
same,Potency,[4],inactive
same,"activity change, negative = inhibition",[5],12.2% [at 30.8 µM]
same,Potency,[6],11.2 µM (active)
O=C1CC2(CCN(S(=O)(=O)c3ccccc3F)CC2)Oc2ccccc21,Potency,[2],inactive
same,Potency,[4],inactive
same,Potency,[5],inactive
N#Cc1cc(Br)ccc1N=C1CCCN1c1ccccc1,Potency,[2],inactive
same,Potency,[4],3.01 µM (active)
same,Potency,[5],inactive
same,Potency,[6],inactive
COc1cccc(/C(O)=C/c2nc3ccc(C(=O)NCCc4cccc(C)c4)cc3[nH]c2=O)c1,Potency,[2],inactive
same,Potency,[4],inactive
same,Potency,[5],inactive
same,Potency,[6],inactive
COc1ccc(-c2nn(-c3ccccc3)cc2/C=C2/SC(=S)N(CCC(=O)O)C2=O)cc1,Potency,[2],inactive
same,Potency,[4],inactive
same,Potency,[5],inactive
O=C(NCCOc1ccccc1F)c1ccccc1SCc1ccc(F)cc1,Potency,[2],inactive
same,Potency,[4],10.7 µM (active)
same,Potency,[5],inactive
same,Potency,[6],inactive
CC(C)N1CCc2c(sc(NC(=O)c3ccc(C(=O)c4ccccc4)cc3)c2C(N)=O)C1,Potency,[2],inactive
same,Potency,[4],inactive
same,Potency,[5],inactive
COc1ccc(CCNC(=S)N2CCN(S(=O)(=O)c3ccc(F)cc3)CC2)cc1,Potency,[2],inactive
same,Potency,[4],inactive
same,Potency,[5],inactive
Oc1ccc(N=Cc2sc3ccccc3c2Cl)cc1,Potency,[2],inactive
same,Potency,[4],inactive
same,Potency,[5],inactive
same,Potency,[6],inactive
CC1CC1c1ccc(/C=C(\C#N)C(=O)Nc2cc(Cl)ccc2Cl)o1 (stereo not drawn),Potency,[2],inactive
same,Potency,[4],inactive
same,Potency,[5],inactive
same,Potency,[6],inactive
COc1ccc(NC(=O)NS(=O)(=O)c2ccc(C)cc2)cn1,Potency,[2],inactive
same,Potency,[4],inactive
same,Potency,[5],inactive
same,Potency,[6],63.1 µM (active)
O=C(NC1CCCC1)c1cccc2c1C(=O)c1ccc(N3CCCCC3)cc1S2(=O)=O,Potency,[2],inactive
same,Potency,[4],inactive
same,Potency,[5],inactive
same,Potency,[6],inactive
COc1ccc(C(=O)N(CCc2ccccc2)Cc2cccs2)c(OC)c1,Potency,[2],inactive
same,Potency,[4],inactive
same,Potency,[5],inactive
same,Potency,[6],inactive
